Our source for the Potency, activity change, negative = inhibition and % pathology change, negative = correction values is PubChem BioAssay (NCATS).

Values joined by “and” are separate entries in the source; they are usually repeats but may differ in a detail not shown here. Identical values can stand only once. Inconclusive results are not listed. Unmarked numbers belong to inactive results. Active and inactive are the calls of the source. Unless noted, calls come from the whole dose curve; as a rule, active = well fitted curve in the direction sought with a large enough effect; inconclusive = small, poorly fitted or top-dose-only effect, or another doubt; inactive = no such curve, though single readings can be large; an effect the other way counts as inactive or inconclusive.

The target in assay [1] is Calcium and integrin-binding protein 1 (Homo sapiens) (UniProt Q99828). Briefly: Primary qHTS for Identification of Calcium Integrin Binding Protein 1 (CIB1) Competitor (AID 1508620).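 Note: GST tagged CIB1 binding a fluorescein labelled alphaIIb integrin peptide tracer; top concentration of the series differs between compounds; % is set by controls: 0 for no effect and ±100 for the full control effect.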 Particulars: CIB1-GST / FITC-alphaIIb peptide fluorescence polarization; series mostly up to 114 µM. The essentials:
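Fluorescence polarization competition: GST-tagged CIB1 (1 uM final) preincubated with compound 15 min at room temperature, then FITC-labelled alphaIIb peptide (100 nM final) added. After 15 min at room temperature, polarization read at Ex 480/Em 540.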

Assay [2] is described as follows: Primary qHTS for small molecule stabilizers of the endoplasmic reticulum resident proteome: Secreted ER Calcium Modulated Protein (SERCaMP) assay (AID 1508630). For activity change, negative = inhibition: % is set by controls: 0 for no effect and ±100 for the full control effect. Note: potency is the fitted concentration of half-maximal effect. To be noted: SH-SY5Y GLuc-SERCaMP (Gaussia luciferase released on ER calcium loss) secretion, thapsigargin, luminescence; series mostly up to 38.4 µM. An outline of the steps: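 The SH-SY5Y reporter protocol was run at 3 concentrations up to 38.3 uM (primary) or 11 concentrations (follow-up): 16 h compound, 100 nM thapsigargin for 4 h, then extracellular luciferase luminescence.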

Assay [3] is described as follows: A High-Content qHTS Against Drug Library for the Identification of Small Molecules that Inhibit DYT1 Early Onset Primary Dystonia-Associated Cell Pathology (AID 1645839; calls by dose curve; note: potency is the fitted concentration of half-maximal effect). Particulars: HEK293 Flp-In EGFP-delE TorsinA, punctate imaging, 48 h; series mostly up to 46.1 µM. An outline of the steps: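 Cells were seeded and left for 24 h, then dosed with compound alongside tetracycline induction of mutant EGFP-TorsinA. They were incubated for 48 h, fixed in 4% paraformaldehyde, permeabilized and imaged for mislocalization (%pathology) and cell count.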

Assay [4] addresses Cytochrome P450 2D6 (Homo sapiens) (UniProt P10635). Kind of assay: Cytochrome P450 family 2 subfamily D member 6 (CYP2D6) small molecule antagonists: luciferase biochemical (cell-free) qHTS assay (AID 1645840; active = well fitted curve in the direction sought with a large enough effect in the repeat runs; an effect the other way counts as inactive or inconclusive; note: nearly all actives have a fitted effect of over 55% in size; note: potency is the fitted concentration of half-maximal effect; for activity change, negative = inhibition: % is set by controls: 0 for no effect and ±100 for the full control effect). Particulars: P450-Glo CYP2D6 enzyme, luciferin luminescence, 1 h; series mostly up to 57.4 µM. An outline of the steps: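 P450-Glo CYP2D6 system: proluciferin substrate converted by enzyme to luciferin, read by luminescence proportional to activity. Enzyme-substrate mix with compound 10 min at room temperature, then NADPH regeneration 1 h before detection reagent.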

The target in assay [5] is Cytochrome P450 2C9 (Homo sapiens) (UniProt P11712). Briefly: Cytochrome P450 family 2 subfamily C member 9 (CYP2C9) small molecule antagonists: luciferase biochemical (cell-free) qHTS assay (AID 1645842; active = well fitted curve in the direction sought with a large enough effect in the repeat runs; an effect the other way counts as inactive or inconclusive; note: nearly all actives have a fitted effect of over 55% in size; note: potency is the fitted concentration of half-maximal effect; for activity change, negative = inhibition: % is set by controls: 0 for no effect and ±100 for the full control effect). To be noted: P450-Glo CYP2C9 enzyme assay, luciferin luminescence; series mostly up to 57.4 µM. An outline of the steps: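 P450-Glo CYP2C9 system: proluciferin substrate with enzyme in mix containing 0.4% BSA, 10 min at room temperature, then NADPH regeneration solution added and incubated 1 h at 37C. Detection reagent stopped reaction; luminescence read after 20 min as RLU.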
Chain of Cytochrome P450 2C9 (Homo sapiens) (P11712 whole entry, looked up): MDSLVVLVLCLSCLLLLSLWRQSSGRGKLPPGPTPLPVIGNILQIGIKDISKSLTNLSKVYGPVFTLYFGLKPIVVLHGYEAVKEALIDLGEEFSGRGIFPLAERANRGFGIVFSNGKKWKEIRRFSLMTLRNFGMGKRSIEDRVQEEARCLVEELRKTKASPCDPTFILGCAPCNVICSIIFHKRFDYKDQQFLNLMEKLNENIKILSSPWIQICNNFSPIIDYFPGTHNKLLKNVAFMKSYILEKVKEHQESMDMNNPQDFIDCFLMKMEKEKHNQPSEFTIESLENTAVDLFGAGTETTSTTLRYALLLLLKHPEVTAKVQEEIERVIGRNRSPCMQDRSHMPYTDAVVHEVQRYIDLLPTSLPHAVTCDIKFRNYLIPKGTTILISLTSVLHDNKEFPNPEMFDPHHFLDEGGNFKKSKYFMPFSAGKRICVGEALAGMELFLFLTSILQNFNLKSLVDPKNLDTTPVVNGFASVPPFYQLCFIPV

Chain of Calcium and integrin-binding protein 1 (Homo sapiens) (Q99828 whole entry, looked up): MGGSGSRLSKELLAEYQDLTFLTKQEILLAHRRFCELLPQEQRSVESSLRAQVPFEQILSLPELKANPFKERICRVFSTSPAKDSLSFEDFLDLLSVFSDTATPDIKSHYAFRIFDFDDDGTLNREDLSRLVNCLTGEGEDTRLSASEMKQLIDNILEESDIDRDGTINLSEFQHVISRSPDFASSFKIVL
Chain of Cytochrome P450 2D6 (Homo sapiens) (P10635 whole entry, looked up): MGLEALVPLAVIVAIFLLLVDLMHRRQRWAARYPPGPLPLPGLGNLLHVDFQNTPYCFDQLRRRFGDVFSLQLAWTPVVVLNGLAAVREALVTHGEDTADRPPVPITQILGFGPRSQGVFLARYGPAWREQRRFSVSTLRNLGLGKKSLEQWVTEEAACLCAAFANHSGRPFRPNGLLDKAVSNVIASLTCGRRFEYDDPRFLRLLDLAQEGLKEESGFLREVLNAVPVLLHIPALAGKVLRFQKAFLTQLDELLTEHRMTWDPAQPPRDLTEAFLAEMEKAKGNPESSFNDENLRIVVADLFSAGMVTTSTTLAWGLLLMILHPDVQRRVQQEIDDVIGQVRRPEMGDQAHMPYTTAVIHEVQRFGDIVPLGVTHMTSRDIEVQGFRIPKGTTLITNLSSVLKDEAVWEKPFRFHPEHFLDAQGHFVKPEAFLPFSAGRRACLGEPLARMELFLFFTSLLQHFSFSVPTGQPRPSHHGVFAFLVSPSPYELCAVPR

Consider `OC[C@H]1O[C@@H]2O[C@H]3[C@H](O)[C@@H](O)[C@@H](O[C@H]4[C@H](O)[C@@H](O)[C@@H](O[C@H]5[C@H](O)[C@@H](O)[C@@H](O[C@H]6[C@H](O)[C@@H](O)[C@@H](O[C@H]7[C@H](O)[C@@H](O)[C@@H](O[C@H]8[C@H](O)[C@@H](O)[C@@H](O[C@H]1[C@H](O)[C@H]2O)O[C@@H]8CO)O[C@@H]7CO)O[C@@H]6CO)O[C@@H]5CO)O[C@@H]4CO)O[C@@H]3CO`, for which the Potency entry in assay [1], in assay [2], in assay [3], in assay [4] and in assay [5] was “inactive” throughout.

Regarding `Clc1cccc(C(c2ccc3nc[nH]c3c2)n2ccnc2)c1` (stereo not given), the Potency result in assay [1], in assay [2] and in assay [3] was “inactive” in each case. For the same molecule, the results for the Potency in assay [4] and in assay [5] were 15.5 µM (active) and 7.76 µM (active), respectively.

As to `COc1cc(O)c(C(=O)c2ccccc2)cc1S(=O)(=O)O`, the Potency result in assay [1], in assay [2], in assay [3], in assay [4] and in assay [5] was “inactive” each time.

Turning to `CC(C)Cn1cnc2c1c(=O)n(C)c(=O)n2C`, the Potency result in assay [1], in assay [2], in assay [3], in assay [4] and in assay [5] was “inactive” in each case.

For the molecule `C[N+]1(C)CCC(=C(c2ccccc2)c2ccccc2)CC1`, the Potency entry in assay [1], in assay [2], in assay [3] and in assay [5] was “inactive” in each case. For the same molecule, in assay [4], the Potency was 13.8 µM (active).

For the molecule `CC(=O)OCC1=C(C(=O)O)N2C(=O)[C@@H](NC(=O)CSc3ccncc3)[C@H]2SC1`, the Potency result in assay [1], in assay [2] and in assay [3] was “inactive” throughout. The results for the Potency in assay [4] and in assay [5] were 13.8 µM (active) and 11 µM (active), respectively.

`CN(C)CCC[C@@]1(c2ccc(F)cc2)OCc2cc(C#N)ccc21`: the Potency entry in assay [1], in assay [2], in assay [3] and in assay [5] was “inactive” in each case. The Potency in assay [4] was 13.8 µM (active) and 12 µM (active).

Take `O=C(Oc1cccc2cccnc12)c1ccccc1`: the Potency result in assay [1], in assay [2], in assay [3], in assay [4] and in assay [5] was “inactive” throughout.

`NC(=O)c1ccccc1O`: the Potency entry in assay [1], in assay [2], in assay [3], in assay [4] and in assay [5] was “inactive” each time.

In the case of `CC(C)Cc1ccc(CC(=O)O)cc1`, the Potency result in assay [1], in assay [2], in assay [3], in assay [4] and in assay [5] was “inactive” throughout.

As to `CCN1/C(=C/C=C/c2sc3ccccc3[n+]2CC)Sc2ccccc21`, the Potency entry in assay [1] and in assay [2] was “inactive” each time. For the same molecule, the Potency in assay [3] was 11.2 µM (active); in assay [4], 2.13 µM (active); in assay [5] it was 9.52 µM (active).

For `Cc1cc(-c2ccccc2)nnc1NCCN1CCOCC1`, the Potency entry in assay [1], in assay [2], in assay [3] and in assay [5] was “inactive” throughout. Moreover, the Potency in assay [4] is 4.9 µM (active).

As for `FC1(F)C(F)(F)C(F)(F)C2(F)C(F)(F)C(F)(F)C(F)(F)C(F)(F)C2(F)C1(F)F` (stereo not given), the Potency entry in assay [1], in assay [2], in assay [3], in assay [4] and in assay [5] was “inactive” each time.

For `CN1CCN(c2c(F)cc3c(=O)c(C(=O)O)cn4c3c2SCC4)CC1`, the Potency result in assay [1], in assay [2], in assay [3], in assay [4] and in assay [5] was “inactive” in each case.

Turning to `CCCCCCCCCCCCCC(=O)OC(C)C`, the Potency result in assay [1], in assay [2], in assay [3], in assay [4] and in assay [5] was “inactive” in each case.

For the molecule `CC(=O)OC[C@H]1O[C@@H](n2ncc(=O)[nH]c2=O)[C@H](OC(C)=O)[C@@H]1OC(C)=O`, the Potency entry in assay [1], in assay [2], in assay [3] and in assay [5] was “inactive” in each case. In addition, the Potency in assay [4] is 7.76 µM (active).

As for `CC(C)NCC(O)c1ccc2ccccc2c1` (stereo not given), the Potency result in assay [1], in assay [2], in assay [3] and in assay [5] was “inactive” in each case. Also, the Potency in assay [4] was 3.47 µM (active).

For `O=C(O)CCNC(=O)c1ccccc1`, the Potency result in assay [1], in assay [2], in assay [3], in assay [4] and in assay [5] was “inactive” throughout.

With `CCN(CC)CCNC(=O)COc1ccc(OC)cc1`, the Potency result in assay [1], in assay [2], in assay [3] and in assay [5] was “inactive” in each case. The Potency in assay [4] was 13.8 µM (active).

`CC[N+](C)(CC)CCOC(=O)C(O)(c1ccccc1)C1CCCCC1` (stereo not given): the Potency result in assay [1], in assay [2], in assay [3] and in assay [5] was “inactive” each time. Further, the Potency in assay [4] was 0.776 µM (active).

For the molecule `CCc1cc(Cl)c(OC)c(C(=O)NC[C@@H]2CCCN2CC)c1O`, the Potency entry in assay [1], in assay [2], in assay [3] and in assay [5] was “inactive” throughout. Also, the Potency in assay [4] was 0.219 µM (active).

With `O=C(CCCN1CC=C(n2c(=O)[nH]c3ccccc32)CC1)c1ccc(F)cc1`, the Potency result in assay [1], in assay [3] and in assay [5] was “inactive” in each case. In addition, the Potency was 25.1 µM (active) in assay [2] and 0.246 µM (active) in assay [4].

Take `CC(=O)NC(=O)c1ccccc1O`: the Potency entry in assay [1], in assay [2], in assay [3], in assay [4] and in assay [5] was “inactive” throughout.

For the molecule `Cc1cccc(C)c1NC(=O)CN1CCCCCC1`, the Potency entry in assay [1], in assay [2], in assay [3] and in assay [5] was “inactive” each time. Also, the Potency in assay [4] is 11 µM (active).

As for `CCCCCCCC/C=C\CCCCCCCCN`, the Potency result in assay [1], in assay [2] and in assay [3] was “inactive” throughout. Moreover, the Potency is 0.55 µM (active) in assay [4] and 19.5 µM (active) in assay [5].

With `N=C(N)N1CCc2ccccc2C1`, the activity change, negative = inhibition in assay [1] is -1.23% [at 12.4 µM]; in assay [2] it was -7.52% [at 3.88 µM]; in assay [4], 3.13% [at 4.83 µM]; in assay [5], 12.1% [at 4.83 µM]. Further, the % pathology change, negative = correction in assay [3] is 0.596% [at 4.63 µM].

Take `NCCNC(=O)c1ccc(Cl)cn1`: the Potency result in assay [1], in assay [2], in assay [3], in assay [4] and in assay [5] was “inactive” each time.

As to `CCN(CC)CCNC(=O)c1cc(Br)c(N)cc1OC`, the Potency result in assay [1], in assay [2], in assay [3] and in assay [5] was “inactive” each time. Moreover, the Potency in assay [4] is 6.92 µM (active).

As for `COc1ccc(CN(CCN(C)C)c2ncccn2)cc1`, the Potency entry in assay [1], in assay [2], in assay [3] and in assay [5] was “inactive” each time. In addition, the Potency in assay [4] was 0.49 µM (active).
